Bioassay records: PubChem BioAssay, National Center for Advancing Translational Sciences (NCATS)
Only some compounds are listed: those with a hit (about 19% of all), similar ones and a draw of the others.
TDP1 inh: blocks human tyrosyl-DNA phosphodiesterase 1; Potency, µM (titrated, usually from 130 µM), for inactives: top-dose activity change, negative = inhibition, hits mostly inhibitors; recombinant TDP1, AlphaScreen DNA substrate cleavage; hit rate 0.28% among 350,000; also: potency is read from the fitted curve at half-maximal effect; nearly all actives have a fitted effect of over 40% in size
Target sequence (Q9NUW8 whole entry, looked up): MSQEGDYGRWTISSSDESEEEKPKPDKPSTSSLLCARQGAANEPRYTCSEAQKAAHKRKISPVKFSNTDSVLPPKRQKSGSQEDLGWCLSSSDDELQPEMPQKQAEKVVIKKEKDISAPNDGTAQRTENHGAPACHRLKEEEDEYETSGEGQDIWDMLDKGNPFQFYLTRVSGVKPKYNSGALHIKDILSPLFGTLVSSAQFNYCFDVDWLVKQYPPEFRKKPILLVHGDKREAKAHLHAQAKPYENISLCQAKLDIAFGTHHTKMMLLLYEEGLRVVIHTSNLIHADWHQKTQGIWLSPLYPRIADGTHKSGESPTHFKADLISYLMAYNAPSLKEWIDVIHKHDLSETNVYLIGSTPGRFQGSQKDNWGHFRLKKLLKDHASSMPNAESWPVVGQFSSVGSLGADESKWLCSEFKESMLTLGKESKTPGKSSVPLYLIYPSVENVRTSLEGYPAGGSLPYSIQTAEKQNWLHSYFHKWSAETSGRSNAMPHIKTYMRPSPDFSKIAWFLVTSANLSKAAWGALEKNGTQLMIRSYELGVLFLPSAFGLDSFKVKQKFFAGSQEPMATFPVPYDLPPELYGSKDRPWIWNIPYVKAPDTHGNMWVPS
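Enzyme-compound mixtures sat 15 min at room temperature, followed by a 5 min reaction with 15 nM final substrate and 10 min with AlphaScreen beads. Recombinant human Tdp1 was used at 1 nM final.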
TDP1 cell CPT: DT40-hTDP1 cell growth loss with CPT | chicken DT40 Tdp1-/-;hTDP1 cells + 20 nM CPT, ATP luminescence, 48 h | Potency, µM (highest dose often 46.2 µM), without a hit: top-dose activity change, negative = growth inhibition, usual class: inhibitors | hit rate 12% among 420,000 | AID 686979; also: potency is read from the fitted curve at half-maximal effect; nearly all actives have a fitted effect of over 55% in size
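Chicken DT40 Tdp1-/- cells complemented with human TDP1, 400 cells/well, exposed to compounds plus 20 nM camptothecin for at least 48 h at 37 C; viability read as ATP content by CellTiter-Glo luminescence.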
DT40 TDP1 no CPT: qHTS for Inhibitors of human tyrosyl-DNA phosphodiesterase 1 (TDP1): qHTS in cells in absence of CPT; Potency, µM (doses to about 46.2 µM), inactives show at the top dose activity change, negative = growth inhibition, actives largely listed as inhibitors; hit rate 15% among 420,000; DT40 Tdp1-/- hTDP1 cells, no CPT, ATP luminescence, 48 h; also: potency is read from the fitted curve at half-maximal effect; nearly all actives have a fitted effect of over 55% in size
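DT40 Tdp1-/-;hTDP1 cells, no CPT (DMSO vehicle only), 400 cells/well; compounds pin-transferred; ≥48 hr, 37 °C; CellTiter-Glo 30 min RT dark, luminescence read.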
Giardia killer: Giardia lamblia killing; Giardia lamblia trophozoite viability; activity change, % at 7.66 µM, hits read low; hit rate 0.15% among 340,000; in the data active = activity change below about -80%; inconclusive = between about -30% and that limit;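 also: parasites exposed to compound for two days anaerobically before the ATP read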
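Trophozoite viability was measured as ATP-dependent luminescence, read 15-30 min after reagent addition. Before that, parasites at 100 cells/well were exposed to compounds for 48 h, anaerobically, at 37 deg C.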
IL-1B inflam inh: inflammasome signaling inhibition, IL-1 beta readout; THP-1 LPS/ATP IL-1B secretion, AlphaLISA, 16 h; active compounds read low; activity change, % at 57.5 µM; hit rate 4.7% among 360,000; AID 743279; in the data active = activity change below about -50%; inconclusive = mostly about -30% to -49%
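THP-1 cells pretreated 1 hr with compounds (up to 57.5 uM final), then stimulated with LPS (250 ng/mL final) plus ATP (1.25 mM final); secreted IL-1B measured by AlphaLISA after 16 hr, decreased signal indicating inhibition.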
ELG1 DNA repair: blocks ELG1-dependent DNA repair in HEK293T cells. HEK293T ELG1-luciferase reporter, luminescence, 16 h; DNA damage induced by 5-fluorouridine. hit rate 2.3% among 330,000. Potency, µM (highest dose often 46.1 µM), for the others: at the top dose activity change, negative = inhibition, actives largely listed as inhibitors. AID 504467; also: potency is read from the fitted curve at half-maximal effect; nearly all actives have a fitted effect of over 55% in size
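Luminescence from the luciferase reporter, measured 30 min after ONE-Glo reagent at room temperature, was the read-out. Beforehand, 2,000 cells per well were exposed for 16 hr at 37 °C to 5-fluorouridine together with compound or vehicle.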
Starred values were filed as active, the others as inactive; i = inactive; ? = inconclusive; / = not tested or not shown; [ ] = another dose, or the depositor's remark. Unless noted, calls follow the shape of the dose curve; as a rule, active = well fitted curve in the direction sought with a large enough effect; inconclusive = small, poorly fitted or top-dose-only effect, or another doubt; inactive = no such curve, though single readings can be large; an effect the other way counts as inactive or inconclusive. % is scaled to controls: 0 for no effect and ±100 for the full control effect.

SMILES	TDP1 inh	TDP1 cell CPT	DT40 TDP1 no CPT	Giardia killer	IL-1B inflam inh	ELG1 DNA repair
Cc1cccc(Cn2cc(S(=O)(=O)c3ccccc3)c(=O)c3cc(F)c(N4CCOCC4)cc32)c1	6%	26µM*	23µM*	/	/	/
COc1ccc(N2CCN(C(=O)C3CCCN(S(=O)(=O)c4ccc(C)cc4)C3)CC2)cc1 (configuration not stated)	/	9.2µM*	9.2µM*	7	-2	21µM*
CN(C)C(=O)/C(=C/c1ccc(-c2cccc([N+](=O)[O-])c2)o1)NC(=O)c1ccccc1	/	?	?	1	?	?
Cc1ccccc1NC(=O)c1ccccc1NC(=O)c1ccccc1Cl	2%[12.3 µM]	?	?	/	/	/
O=C(c1c[nH]c(C(=O)C(Cl)(Cl)Cl)c1)c1ccc(F)cc1F	/	?	13µM*	-3	0	0%
Cc1ccc(OCc2cc(C(=O)N(C)Cc3cc(C4CC4)n[nH]3)no2)cc1C	7%	?	23µM*	27	3	16%
COc1c(S(=O)(=O)NCCCn2ccnc2)ccc(Cl)c1Cl	6%	-8%	-14%	-8	16	1%
Cc1ccc(C(=O)CCC(=O)N2CCC(C(N)=O)CC2)s1	-3%[56.1 µM]	-1%	9%	0	-7	?
NC(=O)CC(NC(=O)c1ccccc1)c1ccc(NCC2CC2)c([N+](=O)[O-])c1 (configuration not stated)	2%	23µM*	?	2	0	-3%
COc1ccc(CN2CC(=O)N(c3ccc(Cl)cc3)C2=S)cc1OC	/	?	?	-24	?	?
COc1cc2nc(N3CCN(C(=O)C4CCCO4)CC3)nc(N)c2cc1OC (configuration not stated)	-6%	0%	-10%	-18	-6	?
CNC(=O)c1cc(C(=O)c2ccc(F)cc2Cl)c[nH]1	/	1%	-24%	-14	5	?
Cc1nc(N2CCOCC2)c2oc3ccccc3c2n1	4%	?	18µM*	9	7	-23%
Cc1noc(C)c1S(=O)(=O)NC(=O)C1(C)CCN1C(=O)CC(c1ccccc1)c1ccccc1 (configuration not stated)	/	9.2µM*	21µM*	/	0	/
COc1ccc(S(=O)(=O)N(C)Cc2nc(-c3cccc(C)c3)no2)cc1	2%	?	?	/	/	/
COc1ccccc1N(C)S(=O)(=O)c1ccc(C(=O)Nc2nnc(C)s2)cc1	1%[0.505 µM]	2%	-21%	30	-3	1%
O=C(NCCCN1CCCC1=O)c1cc(-c2ccc3c(c2)OCO3)nc2ccccc12	3%	16µM*	?	4	12	-28%
NC(N)=NCCCS(=O)(=O)Nc1ccc(Nc2c3ccccc3nc3cc([N+](=O)[O-])ccc23)cc1	/	9.2µM*	16µM*	2	-2	/
COc1ccc(CNC(=O)c2cnn(-c3ncc4c(n3)-c3ccccc3CC4)c2C)cc1OC	/	5%[9.04 µM]	-13%	/	/	/
C[N+]1(C)[C@@H]2CC(OC(=O)C(O)(c3cccs3)c3cccs3)C[C@H]1[C@@H]1O[C@@H]12 (some centres not stated)	/	10%	-14%	/	/	/
COc1ccc(-c2cc(-c3c(O)c(OC)c4occc4c3OC)[nH]n2)cc1	6%	5.8µM*	5.8µM*	7	?	-5%
COc1cc2c(cc1OC)C(C)N(C(=O)c1cc3ccccc3o1)CC2 (configuration not stated)	7%	8.2µM*	?	7	-59*	?
COc1cc(C(=O)N2CCc3c([nH]c4ccccc34)C2c2ccc(F)cc2)cc(OC)c1OC (configuration not stated)	8%	13µM*	15µM*	/	/	/
Cn1nc(-c2ccc(N3CCOCC3)c(NS(=O)(=O)c3ccc(Cl)cc3)c2)c2ccccc2c1=O	7%	18µM*	26µM*	20	9	1%
Nc1nnc(SC2CC(=O)N(c3ccccc3)C2=O)s1 (configuration not stated)	5%	7.3µM*	3.3µM*	-13	-89*	0%
SMILES	TDP1 inh	TDP1 cell CPT	DT40 TDP1 no CPT	Giardia killer	IL-1B inflam inh	ELG1 DNA repair
CCc1ccccc1Nc1ncnc2c1cnn2-c1ccc(C)cc1C	4%	?	18µM*	/	/	/
COC1C(O)C(CO)OC1n1cnc2c(=O)[nH]c(N)nc21 (configuration not stated)	3%	11%	6%	/	/	/
CNc1nc(N)c([N+](=O)[O-])c(Nc2ccccc2OC)n1	/	?	21µM*	-28	-4	?
Cc1cc(Cl)cc(Cl)c1OCCOCCN(C)C	/	?	15µM*	-6	0	?
C/C=C(/C)C(=O)Nc1cccc(C2=NOC3(C2)C[C@H](C(N)=O)N(C(=O)COc2ccc(Cl)cc2)C3)c1 (some centres not stated)	0%	?	?	-17	-19	?
COc1ccccc1CNC(=O)Nc1nc(C(N)Cc2ccc(Cl)cc2)cs1 (configuration not stated)	/	?	?	/	-13	/
CCCN1C(=O)C(Cc2nc3ccccc3c(=O)n2C)c2ccccc21 (configuration not stated)	0%	?	?	-1	10	?
N#Cc1ccc(C(=O)Nc2ccc3c(c2)N(C2CCCC2)C(=O)c2ccccc2S3)cc1	6%	23µM*	18µM*	/	/	/
C[C@H]1COC[C@@H](C/C=C/c2ccccc2)N1c1ccccc1	/	?	?	/	45	/
CC1(C)Cc2c(sc(NC(=O)C(=O)N3CCCCC3)c2C(N)=O)CO1	4%	-26%	19%	0	8	27%
O=C(COc1ccc(F)cc1Cl)Nc1cccc(S(=O)(=O)N2CCCC2)c1	0%	?	-26%	26	-52*	?
Cc1cccc(Nc2nnc(SCc3cc(=O)n4cc(C)ccc4n3)s2)c1	4%	23µM*	23µM*	-6	-2	?
CCOC(=O)C1=C(CNCCc2ccc(Cl)cc2)NC(=O)NC1c1ccc2c(c1)OCO2 (configuration not stated)	9%	?	?	-14	?	?
CCc1ccc(OCC(=O)N/N=C/c2ccc(OS(=O)(=O)c3ccc(C)cc3)c(OC)c2)cc1	3%	-1%	7%	28	-5	-26%
COc1ccc(Nc2ncnc3c2cnn3-c2cc(Cl)ccc2C)cc1OC	8%	21µM*	?	/	/	/
CC(=O)OCCN(C)c1cc(SC(C)C)c2nonc2c1[N+](=O)[O-]	0%	13µM*	16µM*	16	-68*	2%
COC(=O)c1ccccc1NC(=O)NCCc1c(C)nn(C)c1C	-9%	?	?	/	/	/
CCCC(C(=O)NC1CCCC1)N(C(=O)c1snc(C(N)=O)c1N)c1ccc(OCC)cc1 (configuration not stated)	-2%	-20%	21µM*	2	-59*	?
CC(=O)Oc1c(C)c(=O)n(C)c2ccccc12	1%	-14%	-2%	-30	-89*	-28%
